# Gli-Sufu antag = blocks Gli-Sufu signaling in a luciferase reporter; Sufu-KO-LIGHT fibroblasts, Gli luciferase reporter luminescence; inhibition, % at 5 µM; 0.74% of 340,000 active; AID 588413;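 active = inhibition above about 55%, limit read from the data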;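 also: 0% = DMSO-treated cells and 100% = wells with medium but no cells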
# Jurkat NFkB inh = lowers PMA/ionomycin-induced NF-kB signal in Jurkat cells. PMA/ionomycin-induced NF-kB luciferase reporter, luminescence. inhibition, % at 4 µM. 0.53% of 330,000 active; in the data active = inhibition above about 50%
# 697 NFkB inh = inhibitors of the PMA/ionomycin-induced NF-kB reporter in 697 B cells. 697 B-cell NF-kB luciferase reporter, 16 h. inhibition, % at 4 µM. 0.33% of 330,000 active. AID 435022; in the data active = inhibition above about 35%
# H9c2 protect = myocardial damage modulation in H9c2 cells | 0.63% of 360,000 active | H9c2 cardiomyocytes, H2O2 injury protection, ATPLite, 2 h | AID 588492 | protection from H2O2 cell death, % at 20 µM;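 active = compounds giving at least 50% protection of heart cells from peroxide-induced death in the single-dose screen, raw or plate-pattern-corrected value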;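 also: 0% = DMSO wells with peroxide and 100% = DMSO wells without peroxide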
# H9c2 TAG inh = triacylglycerol accumulation inhibition; AID 651582; H9c2 cells, Nile Red lipid (TAG) fluorescence; cells loaded with 200 µM oleic acid; 0.66% of 230,000 active; inhibition, % at 12.5 µM;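 active = pattern-corrected inhibition of lipid staining of at least 50% with the nuclear-stain viability signal not falling by more than 50%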;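 also: 0% = DMSO wells and 100% = triacsin C control wells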
# NR2F2 inh = blocks human COUP-TFII nuclear receptor. P24468. HEK293T NGFI-A luciferase reporter, luminescence. inhibition, % at 8.6 µM. 0.7% of 370,000 active;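 active = inhibition above a per-plate cutoff, mean inhibition of test wells between control levels plus 3 SD, cut at about 38% in these data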;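 also: cells cotransfected with COUP-TFII expression vector driving the NGFI-A reporter; 0% = median of COUP-TF2 test wells and 100% = reporter-only cells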
# Target sequence (P24468 whole entry, looked up): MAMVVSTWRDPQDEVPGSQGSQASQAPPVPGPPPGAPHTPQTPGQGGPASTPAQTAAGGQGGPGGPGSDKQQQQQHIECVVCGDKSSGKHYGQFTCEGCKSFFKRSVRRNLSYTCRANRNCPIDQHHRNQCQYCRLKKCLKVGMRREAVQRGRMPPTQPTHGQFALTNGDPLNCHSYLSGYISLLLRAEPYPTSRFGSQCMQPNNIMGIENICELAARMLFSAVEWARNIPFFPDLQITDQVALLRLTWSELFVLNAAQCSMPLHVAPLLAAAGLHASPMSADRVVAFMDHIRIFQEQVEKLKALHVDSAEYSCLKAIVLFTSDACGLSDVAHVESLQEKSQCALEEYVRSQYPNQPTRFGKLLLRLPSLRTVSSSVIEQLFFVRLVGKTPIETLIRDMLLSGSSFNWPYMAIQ
# Jurkat NFkB conf = inhibitors of the PMA/ionomycin-induced NF-kB reporter in Jurkat cells, retest; inhibition, % at 4 µM; Jurkat NF-kB luciferase, 16 h; shares compounds with Jurkat NFkB inh; 27% of 2,700 active;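 active = inhibition reaching about 45% at 4 µM in either replicate, limit read from the data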;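 also: plate controls were PMA/ionomycin stimulated DMSO wells for no effect and unstimulated DMSO wells for full effect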
# * hit, by the source's call; . = no result shown. Only some compounds are listed: those with a hit (about 2.6% of all), similar ones and a draw of the others.
SMILES,Gli-Sufu antag,Jurkat NFkB inh,697 NFkB inh,H9c2 protect,H9c2 TAG inh,NR2F2 inh,Jurkat NFkB conf
COC(=O)[C@]12C[C@H](CC(=O)NCCC(C)C)C(=O)N(Cc3ccco3)C1=C[C@H](C1CCCC1)O[C@@H]2C,.,.,.,.,.,5,.
COC(=O)[C@]12C[C@H](CC(=O)NCCc3ccccc3OC)C(=O)N(CCC3=CCCCC3)C1=C[C@H](C(C)C)O[C@@H]2C1CC1,.,.,.,.,.,-1,.
Cc1ccc(OCCNC(=O)[C@@H](Cc2ccccc2)NC(=O)[C@H]2O[C@@H](n3ccc(=O)[nH]c3=O)[C@H](O)[C@@H]2O)cc1C,.,.,.,.,.,9,.
C[C@]12CC[C@@H]3c4cc(O)c(O)cc4CC[C@H]3[C@@H]1CC[C@@H]2O,-4,52*,-41,108*,18,-2,40
CN1C2=N[C@@H](c3ccccc3)CC(=O)N2/C(=C\c2ccccc2)[C@H]1c1ccccc1,.,.,.,.,.,8,.
C=CCn1c(COc2ccc(C)cc2)nnc1SCc1ccc([N+](=O)[O-])cc1,.,.,.,.,.,11,.
Cc1cc2nc(-c3ccc(SCC(=O)Nc4ccc(S(=O)(=O)NC5CC5)cc4)nc3)[nH]c2cc1C,-66,-181,-154,-27,.,-51,-141
COc1ccc2nc(NC(=O)Cc3cccs3)sc2c1,10,-56,-66,-22,1,-25,.
O=CNc1cc(-c2ccccc2)cn2c(-c3ccc(F)c(Cl)c3)cnc12,.,.,.,6,-12,30,.
C/C(=N\OCc1cccc(C(=O)O)c1)c1ccc(Cl)cc1,-231,62*,13,-1,-3,-26,38
CCNc1nc(SCC(N)=O)nc2sc3c(c12)CCN(C)C3,3,-1,-6,3,.,11,.
Cc1ccc(C(=O)Nc2ncc(Cc3ccc(SC(F)F)cc3)s2)cc1,37,64*,-78,-7,.,-12,48*
O=C(Nc1c(-c2ccccc2)nc2ncccn12)C1CC1,.,.,.,.,.,-9,.
C[C@@H](CO)N(Cc1cn(Cc2ccccc2)nn1)S(=O)(=O)c1ccccc1Br,.,.,.,.,.,-11,.
CC(=O)c1cc2c(cc1NC(=O)Cn1nc(-c3ccc(C)cc3)ccc1=O)OCO2,19,53*,-19,0,.,-11,14
CCOC(=O)C1(C)CCN1C(=O)c1ccco1 (stereo not drawn),.,.,.,4,9,-2,.
COC(=O)[C@]12C[C@H](CC(=O)N3CCC(c4ccccc4)CC3)C(=O)N(CCC3=CCCCC3)C1=C[C@H](C1CCCC1)O[C@@H]2C,.,.,.,.,.,2,.
CSc1ccc(/C=N/NC(=O)c2sccc2C)cc1,-53,-159,-187,-3,.,-45,-93
COc1cccc(NC(=O)CN(C)C(=O)c2cccc(S(=O)(=O)N3CCN(c4ccccc4)CC3)c2)c1,10,25,-9,-11,0,0,.
CCOC(=O)C1CCN(C(=O)c2cc3c(-c4ccc(OC)c(OC)c4)nn(C)c3s2)CC1,3,8,16,34,9,.,.
Nc1cc(OCC(F)(F)F)cc([N+](=O)[O-])c1,-3,1,-13,8,.,23,.
COc1cc(NC(=O)C2CCN(S(=O)(=O)c3ccc(N4CCCC4=O)cc3)CC2)cc(OC)c1,0,17,16,7,.,19,.
Cc1cc(C(=O)Nc2cccc(C(=O)O)c2)oc1C,-83,56*,-6,0,-9,-35,5
COc1ccc(-n2nnnc2/C=C\Nc2ccccc2C(=O)c2ccccc2)cc1,5,53*,-27,8,39,0,9
O=C(NCCSc1ccccc1)c1ccc(Br)cc1,-111,-166,-170,-2,.,-40,-100
SMILES,Gli-Sufu antag,Jurkat NFkB inh,697 NFkB inh,H9c2 protect,H9c2 TAG inh,NR2F2 inh,Jurkat NFkB conf
NC(=O)c1c(NC(=O)c2cc3ccccc3o2)sc2c1CCC2,-92,-163,-173,-17,8,-57,-43
C=CCN1[C@H](C#N)[C@@H](c2ccc(C#Cc3cccc(OC)c3)cc2)[C@H]1CO,.,.,.,.,.,11,.
Cc1ccc(C2CCC3(CCC(=O)N3CCO)CC2)cc1 (stereo not drawn),.,.,.,.,.,-11,.
Cn1c(-c2ccc(F)c(F)c2)cc2onc(-c3ccccc3)c2c1=O,-127,-180,-183,-16,-3,-79,-94
COc1ccc(/C=N/NC(=O)COc2ccccc2-c2ccccc2)cc1,33,56*,20,-10,59*,-74,47*
COc1ccc(CNC(=O)O[C@H]2CC[C@@]34CCCN3C(=O)CCC[C@H]4C2)cc1,.,.,.,.,.,-8,.
Cc1ccc(-n2nc(C)c(NC(=O)CCl)c2C)cc1C,13,64*,13,-10,.,-14,21
